A selection: hits, their analogues and other compounds. The true share with any hit is near 18%.
TDP1 inh: qHTS Assay for Inhibitors of Tyrosyl-DNA Phosphodiesterase (TDP1) | Tyrosyl-DNA phosphodiesterase 1 (Homo sapiens), Q9NUW8 | recombinant TDP1, AlphaScreen DNA substrate cleavage | Potency, µM (highest dose often 130 µM), without a hit: top-dose activity change, negative = inhibition, actives largely listed as inhibitors | actives 0.28% (n = 350,000); further: potency means the concentration at half of the fitted maximal effect; on the % scale 0 is the no-effect control and ±100 the full control effect; nearly all actives have a fitted effect of over 40% in size
Target sequence (Q9NUW8 whole entry, looked up): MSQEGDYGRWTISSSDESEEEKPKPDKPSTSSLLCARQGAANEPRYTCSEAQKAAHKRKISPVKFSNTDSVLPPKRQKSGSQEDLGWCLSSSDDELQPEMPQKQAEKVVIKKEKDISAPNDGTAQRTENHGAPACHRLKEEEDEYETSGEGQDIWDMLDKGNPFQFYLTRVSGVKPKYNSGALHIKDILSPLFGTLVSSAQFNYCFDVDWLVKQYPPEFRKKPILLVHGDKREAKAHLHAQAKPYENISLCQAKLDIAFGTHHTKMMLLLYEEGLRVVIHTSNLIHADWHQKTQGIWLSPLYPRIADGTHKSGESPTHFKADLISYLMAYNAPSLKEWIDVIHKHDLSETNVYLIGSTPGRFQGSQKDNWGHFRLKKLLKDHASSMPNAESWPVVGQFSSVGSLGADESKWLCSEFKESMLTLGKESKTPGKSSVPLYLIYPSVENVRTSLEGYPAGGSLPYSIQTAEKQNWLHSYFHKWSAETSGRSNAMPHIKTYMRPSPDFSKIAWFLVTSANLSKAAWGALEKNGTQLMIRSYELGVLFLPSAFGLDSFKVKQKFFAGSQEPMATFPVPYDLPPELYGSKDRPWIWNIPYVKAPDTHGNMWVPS
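Tdp1 1 nM final; 15 min RT w/ cpd; substrate 15 nM, 5 min; beads 10 ug/ml, 10 min; AlphaScreen read. Neg ctrl: no enzyme.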
IL-1B inflam inh: qHTS for Inhibitors of Inflammasome Signaling: IL-1-beta AlphaLISA Primary Screen. AID 743279, 2014. activity change, % at 57.5 µM. actives 4.7% (n = 360,000). THP-1 LPS/ATP IL-1B secretion, AlphaLISA, 16 h; hits give low values; in the data active means activity change below about -50%; inconclusive means mostly about -30% to -49%; further: on the % scale 0 is the no-effect control and ±100 the full control effect
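Secreted IL-1B measured by AlphaLISA bead assay after 16 h compound exposure of THP-1 cells; compounds (final up to 57.5 uM) added 1 h before LPS (250 ng/mL) and ATP (1.25 mM) stimulation; lower signal means less secretion.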
TGFb inhibitor: qHTS for Inhibitors of TGF-b | HepG2 CAGA-GFP TGF-b/SMAD3 reporter, GFP fluorescence, 18 h; TGF-beta stimulated, 500 pg/mL final | Potency, µM (highest dose often 46.1 µM), for the others: top-dose activity, negative = inhibition, most hits filed as inhibitors | actives 1.2% (n = 410,000) | AID 588855, 2011; further: potency means the concentration at half of the fitted maximal effect; on the % scale 0 is the no-effect control and ±100 the full control effect; nearly all actives have a fitted effect of over 65% in size
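HEPG2 CAGA-GFP cells (1000/well, DMEM with 1% FBS) were pre-incubated 2 h at 37 degrees C, given compound by pin tool, then stimulated with TGF-beta at 500 pg/mL final for 18 h before per-cell GFP fluorescence imaging.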
DT40 TDP1 CPT: qHTS for Inhibitors of human tyrosyl-DNA phosphodiesterase 1 (TDP1): qHTS in cells in presence of CPT. chicken DT40 Tdp1-/-;hTDP1 cells + 20 nM CPT, ATP luminescence, 48 h. Potency, µM (doses to about 46.2 µM), for inactives: at the highest dose activity change, negative = growth inhibition, most hits filed as inhibitors. actives 12% (n = 420,000); further: potency means the concentration at half of the fitted maximal effect; on the % scale 0 is the no-effect control and ±100 the full control effect; nearly all actives have a fitted effect of over 55% in size
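Cell growth measured by CellTiter-Glo luminescence after a minimum 48 h, 37 C compound exposure with 20 nM CPT in Tdp1-knockout DT40 cells stably expressing hTDP1, seeded 400/well; qHTS titration format.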
HepG2 viability: qHTS for Inhibitors of TGF-b: Cytotox Counterscreen; Potency, µM (highest dose often 46.1 µM), for inactives: at the top dose activity change, negative = cytotoxicity, actives largely listed as cytotoxic; HepG2 CAGA-GFP viability, ATP luminescence, 18 h; actives 0.76% (n = 410,000); AID 588856, 2011; further: potency means the concentration at half of the fitted maximal effect
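HepG2 CAGA-GFP cells (1000/well, DMEM with 1% FBS) received compound, then TGF-beta at 500 pg/mL final, and were incubated 18 hours at 37 degrees C. Viability was read by CellTiter-Glo luminescence. Media-only wells were set as complete cell-killing and DMSO as no toxicity.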
DT40 TDP1 no CPT: qHTS for Inhibitors of human tyrosyl-DNA phosphodiesterase 1 (TDP1): qHTS in cells in absence of CPT; DT40 Tdp1-/- hTDP1 cells, no CPT, ATP luminescence, 48 h; Potency, µM (titrated, usually from 46.2 µM), for inactives: top-dose activity change, negative = growth inhibition, hits mostly inhibitors; actives 15% (n = 420,000); AID 686978, 2013; further: potency means the concentration at half of the fitted maximal effect; on the % scale 0 is the no-effect control and ±100 the full control effect; nearly all actives have a fitted effect of over 55% in size
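Luminescent ATP content (CellTiter-Glo) served as the growth readout. Knockout chicken DT40 cells expressing human TDP1 were exposed to compounds without camptothecin for a minimum 48 hr at 37 °C.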
An asterisk follows results filed as active; [ ] = dose if it differs, or a comment. Unless noted, the call rests on the fitted dose curve; in most records, active means well fitted curve in the direction sought with a large enough effect; inconclusive means small, poorly fitted or top-dose-only effect, or another doubt; inactive means no such curve, though single readings can be large; an effect the other way counts as inactive or inconclusive.

Screening COc1ccc(C(=O)NCc2ccc3c(c2)CCN3C(=O)c2ccc(F)cc2)cc1 returned TDP1 inh 5%, TGFb inhibitor inconclusive, DT40 TDP1 CPT inconclusive, HepG2 viability -14% and DT40 TDP1 no CPT 21µM*.
Screening CCCCn1c(NC(=O)CC)c(C#N)c2nc3ccccc3nc21 returned TDP1 inh 3%, IL-1B inflam inh 15, TGFb inhibitor 3%, DT40 TDP1 CPT -2%, HepG2 viability 0% and DT40 TDP1 no CPT -16%.
CC(=O)Nc1cccc(-c2nnc(SCC(=O)c3ccc([N+](=O)[O-])cc3)o2)c1 was read as TDP1 inh 3%, TGFb inhibitor 21% and HepG2 viability 6%.
For COc1ccc(OCCn2c(C3CC(=O)N(c4ccc(F)cc4)C3)nc3ccccc32)cc1 (stereo not given) the results were TDP1 inh 0%, TGFb inhibitor inconclusive, DT40 TDP1 CPT 16µM*, HepG2 viability -8% and DT40 TDP1 no CPT 18µM*.
Screening CCOc1ccccc1NC(=O)c1ccc2c(Cl)c3c(nc2c1)CCCC3 returned TDP1 inh 6%, TGFb inhibitor -2%, DT40 TDP1 CPT inconclusive, HepG2 viability -1% and DT40 TDP1 no CPT 23µM*.
`Cn1c(NCC(O)c2ccccc2)nc2c1c(=O)n(Cc1ccc(Cl)cc1)c(=O)n2C` (stereo not given) gave TDP1 inh 3%, IL-1B inflam inh -18, TGFb inhibitor 0%, DT40 TDP1 CPT 16µM*, HepG2 viability 3% and DT40 TDP1 no CPT 21µM*.
`FC(F)(F)c1cccc(OCCN2CCN(Cc3ccccc3)CC2)c1` gave TDP1 inh 3%, IL-1B inflam inh 13, TGFb inhibitor -5%, DT40 TDP1 CPT 21µM*, HepG2 viability -2% and DT40 TDP1 no CPT inconclusive.
`COc1ccc(NC(=O)c2ccc3c(=O)n(-c4ccc(OC)cc4OC)c(=S)[nH]c3c2)c(OC)c1` gave TDP1 inh 5%, IL-1B inflam inh -11, TGFb inhibitor 0%, DT40 TDP1 CPT 23µM*, HepG2 viability -33% and DT40 TDP1 no CPT 21µM*.
Screening CCOc1cccc(/C=N/NS(=O)(=O)c2ccc(C)c([N+](=O)[O-])c2)c1O returned TDP1 inh 5%, IL-1B inflam inh 65, TGFb inhibitor -2%, DT40 TDP1 CPT 6%, HepG2 viability -15% and DT40 TDP1 no CPT -2%.
O=S(=O)(Nc1cccc(F)c1)c1ccc(S(=O)(=O)N2CCOCC2)cc1 was read as IL-1B inflam inh 11, TGFb inhibitor -4%, DT40 TDP1 CPT -20%, HepG2 viability -6% and DT40 TDP1 no CPT inconclusive.
Screening CCCCCCSc1ccc([C@@H]2[C@H]3C(=O)N(C)C(=O)[C@H]3[C@]3(C(=O)OC)CCCCN23)cc1 returned TDP1 inh -1%, IL-1B inflam inh -18, TGFb inhibitor inconclusive, DT40 TDP1 CPT inconclusive, HepG2 viability -39% and DT40 TDP1 no CPT inconclusive.
Cc1cccc(-c2nc(SCC(=O)N3CCc4ccccc43)c3c(=O)n(C)c(=O)n(C)c3n2)c1 was read as TDP1 inh -3%, TGFb inhibitor -2%, DT40 TDP1 CPT 10%, HepG2 viability 4% and DT40 TDP1 no CPT 3%.
Screening COc1cccc(C(=O)N2CCC(C(=O)Nc3cccc(Cl)c3)CC2)c1 returned TGFb inhibitor -2%, DT40 TDP1 CPT 10µM*, HepG2 viability -23% and DT40 TDP1 no CPT 23µM*.
For COCCNC(=O)C1(C)CCCN(CCSc2ccccc2)C1 (stereo not given) the results were IL-1B inflam inh 12, TGFb inhibitor -8%, DT40 TDP1 CPT inconclusive, HepG2 viability 3% and DT40 TDP1 no CPT 13µM*.
For NC[C@H]1O[C@H](O[C@H]2[C@H](O)[C@@H](O[C@H]3O[C@H](CO)[C@@H](O)[C@H](N)[C@H]3O)[C@H](N)C[C@@H]2N)[C@H](O)[C@@H](O)[C@@H]1O the results were DT40 TDP1 CPT -8%[21.1 µM] and DT40 TDP1 no CPT inconclusive.
`CCN(CCCNC(=O)C1CCCN(S(=O)(=O)CC)C1)c1cccc(C)c1` (stereo not given) gave TDP1 inh 4%, IL-1B inflam inh 5, TGFb inhibitor -22%, DT40 TDP1 CPT 23µM*, HepG2 viability -10% and DT40 TDP1 no CPT 15µM*.
`CC(C)=CCC[C@](C)(O[C@@H]1O[C@H](CO)[C@@H](O)[C@H](O)[C@H]1O)[C@H]1CC[C@]2(C)[C@@H]1[C@H](O)C[C@@H]1[C@@]3(C)CC[C@H](O[C@@H]4O[C@H](CO)[C@@H](O)[C@H](O)[C@H]4O[C@@H]4O[C@H](CO)[C@@H](O)[C@H](O)[C@H]4O)C(C)(C)[C@@H]3[C@@H](O)C[C@]12C` gave TDP1 inh 1%.
CCOC(=O)c1sc(=S)n(-c2ccccc2Cl)c1SC was read as TDP1 inh 3%, IL-1B inflam inh -67*, TGFb inhibitor inconclusive, DT40 TDP1 CPT inconclusive, HepG2 viability -39% and DT40 TDP1 no CPT inconclusive.
For C=CC[N+]1(CC#Cc2ccccc2)CCCC1 the results were TDP1 inh 0%, IL-1B inflam inh 36, TGFb inhibitor -3%, DT40 TDP1 CPT inconclusive, HepG2 viability 9% and DT40 TDP1 no CPT inconclusive.
Screening CCOc1ccc(S(=O)(=O)Nc2ccc(S(=O)(=O)N3CCCC3)cc2)cc1 returned TDP1 inh -1%, IL-1B inflam inh -4, TGFb inhibitor 1%, DT40 TDP1 CPT 3%, HepG2 viability 9% and DT40 TDP1 no CPT -7%.
Screening Cc1nn(-c2nc3ccccc3s2)c(C)c1Oc1ccccc1O returned TDP1 inh 2%, IL-1B inflam inh -79*, TGFb inhibitor inconclusive, DT40 TDP1 CPT 18µM*, HepG2 viability -66% and DT40 TDP1 no CPT inconclusive.
For CNc1ncnc2c1ncn2[C@H]1C[C@H](O)[C@@H](CO)O1 the results were TDP1 inh 9%, DT40 TDP1 CPT inconclusive and DT40 TDP1 no CPT 7.3µM*.
`O=C(CCNS(=O)(=O)c1ccc(Br)s1)Nc1ccc(Br)cc1` gave TDP1 inh 6%, TGFb inhibitor inconclusive, DT40 TDP1 CPT inconclusive, HepG2 viability -70% and DT40 TDP1 no CPT inconclusive.

Compound activity from PubChem BioAssay.
